# Laboratory results published in article PMC7862700, “An all-to-all approach to the identification of sequence-specific readers for epigenetic DNA modifications on cytosine”.
# Legend:
# Experiment in all cases: DAPPL (digital affinity profiling via proximity ligation, sequencing); 10 mM Tris-HCl pH 7.5, 50 mM NaCl, 1 mM DTT, 4% glycerol, room temperature, 30 min; GST-TFs on glutathione beads, 16-mer random dsDNA library, 0.1% formaldehyde crosslink after washing; high values mean tight binding
# FEV = target: T1, FEV (Homo sapiens, UniProt Q99581 1-238); conditions: protein: recombinant; tags: N-terminal GST; dsDNA, one strand shown
# T1 sequence: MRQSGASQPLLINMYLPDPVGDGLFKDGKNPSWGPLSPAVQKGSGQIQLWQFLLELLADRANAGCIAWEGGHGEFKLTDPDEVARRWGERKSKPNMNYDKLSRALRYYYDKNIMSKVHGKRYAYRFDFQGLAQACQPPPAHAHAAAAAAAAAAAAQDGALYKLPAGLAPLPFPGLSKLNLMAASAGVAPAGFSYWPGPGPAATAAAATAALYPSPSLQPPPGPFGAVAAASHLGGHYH
# In short: (§1)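 After expression in yeast as GST fusions, human transcription factors were bound to glutathione beads, DNA-barcoded and mixed with a tag-only sample. The pools were incubated with 200 nmole of a 16-mer random double-stranded DNA library in Tris/NaCl/DTT/glycerol buffer (30 min, room temperature), washed and crosslinked with 0.1% formaldehyde. Proximity ligation with BsaI/T4 ligase ran for 1 h at 37 °C, before PCR amplification and sequencing on an Illumina NextSeq500. Binding signal is a hexamer's read frequency for a factor divided by its frequency for the tag-only sample.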
# ETV5 = ETV5 (Homo sapiens, UniProt P41161 1-510); conditions: protein: recombinant; tags: N-terminal GST; dsDNA, one strand shown
# Sequence of ETV5 (P41161 whole entry): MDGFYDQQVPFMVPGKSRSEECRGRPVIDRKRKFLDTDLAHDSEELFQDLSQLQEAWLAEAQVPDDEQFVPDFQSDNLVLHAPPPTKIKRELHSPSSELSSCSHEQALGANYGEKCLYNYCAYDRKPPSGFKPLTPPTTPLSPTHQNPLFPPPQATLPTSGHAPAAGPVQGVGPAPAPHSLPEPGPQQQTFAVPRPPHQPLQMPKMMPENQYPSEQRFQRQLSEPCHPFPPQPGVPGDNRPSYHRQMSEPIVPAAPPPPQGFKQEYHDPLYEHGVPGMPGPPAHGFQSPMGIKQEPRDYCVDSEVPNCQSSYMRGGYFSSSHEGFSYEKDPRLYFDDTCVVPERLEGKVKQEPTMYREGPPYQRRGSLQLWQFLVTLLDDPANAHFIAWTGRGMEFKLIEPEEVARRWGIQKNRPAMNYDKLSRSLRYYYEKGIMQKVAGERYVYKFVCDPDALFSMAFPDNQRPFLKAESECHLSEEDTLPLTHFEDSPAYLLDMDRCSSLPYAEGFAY
# In short: as §1
# HSF1 = HSF1 (Homo sapiens, UniProt Q00613 1-529); conditions: protein: recombinant; tags: N-terminal GST; chain copies: 3; dsDNA, one strand shown
# Sequence of HSF1 (Q00613 whole entry): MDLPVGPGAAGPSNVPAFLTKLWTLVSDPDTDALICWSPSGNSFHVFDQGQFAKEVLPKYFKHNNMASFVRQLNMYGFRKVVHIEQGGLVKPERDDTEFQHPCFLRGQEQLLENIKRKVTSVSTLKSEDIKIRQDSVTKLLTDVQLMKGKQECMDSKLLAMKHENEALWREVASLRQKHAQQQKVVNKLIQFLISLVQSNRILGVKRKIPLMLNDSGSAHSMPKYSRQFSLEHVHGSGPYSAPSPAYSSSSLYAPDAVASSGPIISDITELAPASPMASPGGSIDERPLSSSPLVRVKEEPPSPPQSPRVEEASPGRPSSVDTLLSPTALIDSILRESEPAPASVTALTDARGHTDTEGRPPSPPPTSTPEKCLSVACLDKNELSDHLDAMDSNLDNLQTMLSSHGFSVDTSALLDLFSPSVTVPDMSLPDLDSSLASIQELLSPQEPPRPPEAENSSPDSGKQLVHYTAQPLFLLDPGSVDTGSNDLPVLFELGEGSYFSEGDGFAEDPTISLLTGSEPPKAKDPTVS
# In short: as §1
# SPIC = target: T2, SPIC (Homo sapiens, UniProt Q8N5J4 1-248); conditions: protein: recombinant; tags: N-terminal GST; dsDNA, one strand shown
# T2 sequence: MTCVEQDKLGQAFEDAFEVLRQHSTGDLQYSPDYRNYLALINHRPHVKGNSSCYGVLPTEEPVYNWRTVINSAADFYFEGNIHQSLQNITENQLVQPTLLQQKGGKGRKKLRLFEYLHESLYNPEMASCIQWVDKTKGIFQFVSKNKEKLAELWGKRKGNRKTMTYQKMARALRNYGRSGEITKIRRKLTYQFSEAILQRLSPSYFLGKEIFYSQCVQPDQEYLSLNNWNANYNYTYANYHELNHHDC
# In short: as §1
# ELF4 = ELF4 (Homo sapiens, UniProt Q99607 1-663); conditions: protein: recombinant; tags: N-terminal GST; dsDNA, one strand shown
# Sequence of ELF4 (Q99607 whole entry): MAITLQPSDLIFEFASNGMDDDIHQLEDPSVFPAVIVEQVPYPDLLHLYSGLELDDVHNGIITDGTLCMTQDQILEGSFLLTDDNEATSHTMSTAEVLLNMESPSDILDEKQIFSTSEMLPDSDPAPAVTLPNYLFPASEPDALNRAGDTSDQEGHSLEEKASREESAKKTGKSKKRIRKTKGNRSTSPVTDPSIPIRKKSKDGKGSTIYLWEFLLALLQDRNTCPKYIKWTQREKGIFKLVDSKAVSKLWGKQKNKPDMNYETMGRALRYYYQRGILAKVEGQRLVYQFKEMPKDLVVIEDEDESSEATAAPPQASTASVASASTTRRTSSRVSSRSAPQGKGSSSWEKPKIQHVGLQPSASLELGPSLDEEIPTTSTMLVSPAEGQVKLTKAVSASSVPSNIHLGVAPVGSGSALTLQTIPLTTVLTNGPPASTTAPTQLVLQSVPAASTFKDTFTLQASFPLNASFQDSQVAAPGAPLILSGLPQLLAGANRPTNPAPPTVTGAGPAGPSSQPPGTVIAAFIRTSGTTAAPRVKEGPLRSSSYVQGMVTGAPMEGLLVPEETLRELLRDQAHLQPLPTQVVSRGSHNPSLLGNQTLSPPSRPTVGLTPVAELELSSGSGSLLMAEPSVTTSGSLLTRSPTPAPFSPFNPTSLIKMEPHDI
# In short: as §1
# ELK4 = target: T3, ELK4 (Homo sapiens, UniProt P28324-2 1-405); conditions: protein: recombinant; tags: N-terminal GST; dsDNA, one strand shown
# T3 sequence: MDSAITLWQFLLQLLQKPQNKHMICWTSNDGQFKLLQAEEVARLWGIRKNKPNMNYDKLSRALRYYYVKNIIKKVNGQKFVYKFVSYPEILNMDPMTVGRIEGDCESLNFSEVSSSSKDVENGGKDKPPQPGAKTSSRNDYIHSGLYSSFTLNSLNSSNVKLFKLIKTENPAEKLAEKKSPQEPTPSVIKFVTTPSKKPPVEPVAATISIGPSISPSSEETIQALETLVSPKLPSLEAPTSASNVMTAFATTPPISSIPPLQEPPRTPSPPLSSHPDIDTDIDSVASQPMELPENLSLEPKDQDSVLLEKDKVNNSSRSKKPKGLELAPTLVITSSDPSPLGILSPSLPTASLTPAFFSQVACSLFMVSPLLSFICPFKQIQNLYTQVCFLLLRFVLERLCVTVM
# In short: as §1
# ETV2 = target: T4, ETV2 (Homo sapiens, UniProt O00321 1-342); conditions: protein: recombinant; tags: N-terminal GST; dsDNA, one strand shown
# T4 sequence: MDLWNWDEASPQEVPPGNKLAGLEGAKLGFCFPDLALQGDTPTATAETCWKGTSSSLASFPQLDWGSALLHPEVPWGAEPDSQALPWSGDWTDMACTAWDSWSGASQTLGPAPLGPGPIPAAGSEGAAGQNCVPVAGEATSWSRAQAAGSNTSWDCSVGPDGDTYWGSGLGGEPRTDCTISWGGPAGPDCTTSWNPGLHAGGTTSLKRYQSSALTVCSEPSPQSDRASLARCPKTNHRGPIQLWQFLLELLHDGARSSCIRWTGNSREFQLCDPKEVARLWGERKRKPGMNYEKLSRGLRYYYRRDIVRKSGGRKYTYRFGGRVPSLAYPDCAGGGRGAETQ
# In short: as §1
# ELF3 = target: T5, ELF3 (Homo sapiens, UniProt P78545 1-371); conditions: protein: recombinant; tags: N-terminal GST; dsDNA, one strand shown
# T5 sequence: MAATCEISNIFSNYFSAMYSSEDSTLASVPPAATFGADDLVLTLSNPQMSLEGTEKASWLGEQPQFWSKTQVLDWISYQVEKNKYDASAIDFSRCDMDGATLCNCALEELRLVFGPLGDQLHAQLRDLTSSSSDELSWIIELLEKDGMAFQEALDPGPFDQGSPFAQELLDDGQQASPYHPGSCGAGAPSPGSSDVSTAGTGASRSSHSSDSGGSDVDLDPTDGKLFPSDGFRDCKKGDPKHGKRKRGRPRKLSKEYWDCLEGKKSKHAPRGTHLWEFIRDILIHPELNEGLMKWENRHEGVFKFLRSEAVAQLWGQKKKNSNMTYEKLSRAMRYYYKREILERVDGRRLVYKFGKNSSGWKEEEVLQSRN
# In short: as §1
# CRX = CRX (Homo sapiens, UniProt O43186 1-299); conditions: protein: recombinant; tags: N-terminal GST; dsDNA, one strand shown
# Sequence of CRX (O43186 whole entry): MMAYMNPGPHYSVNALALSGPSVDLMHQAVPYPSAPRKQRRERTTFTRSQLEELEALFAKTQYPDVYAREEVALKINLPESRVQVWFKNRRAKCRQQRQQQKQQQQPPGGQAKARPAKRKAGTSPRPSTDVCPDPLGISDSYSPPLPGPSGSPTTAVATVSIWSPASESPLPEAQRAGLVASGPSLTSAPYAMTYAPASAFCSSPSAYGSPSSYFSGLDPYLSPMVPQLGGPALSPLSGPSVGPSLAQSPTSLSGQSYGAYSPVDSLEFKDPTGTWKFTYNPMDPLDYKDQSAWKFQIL
# In short: as §1
# ETV1 = ETV1 (Homo sapiens, UniProt P50549 1-477); conditions: protein: recombinant; tags: N-terminal GST; dsDNA, one strand shown
# Sequence of ETV1 (P50549 whole entry): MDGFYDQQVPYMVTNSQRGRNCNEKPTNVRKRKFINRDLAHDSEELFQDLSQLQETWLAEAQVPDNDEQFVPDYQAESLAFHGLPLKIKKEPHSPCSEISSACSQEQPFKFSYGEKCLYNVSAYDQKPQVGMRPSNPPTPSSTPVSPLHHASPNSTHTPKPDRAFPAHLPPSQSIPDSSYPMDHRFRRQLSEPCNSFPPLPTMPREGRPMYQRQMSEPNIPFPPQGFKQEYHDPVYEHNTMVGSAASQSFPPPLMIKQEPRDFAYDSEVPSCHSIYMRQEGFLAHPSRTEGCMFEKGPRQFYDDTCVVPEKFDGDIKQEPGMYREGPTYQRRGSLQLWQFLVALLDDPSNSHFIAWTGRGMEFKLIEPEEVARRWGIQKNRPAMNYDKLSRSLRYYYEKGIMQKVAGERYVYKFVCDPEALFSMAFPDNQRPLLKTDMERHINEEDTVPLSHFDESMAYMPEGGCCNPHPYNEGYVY
# In short: as §1
# ERF = target: T6, ERF (Homo sapiens, UniProt P50548 1-548); conditions: protein: recombinant; tags: N-terminal GST; dsDNA, one strand shown
# T6 sequence: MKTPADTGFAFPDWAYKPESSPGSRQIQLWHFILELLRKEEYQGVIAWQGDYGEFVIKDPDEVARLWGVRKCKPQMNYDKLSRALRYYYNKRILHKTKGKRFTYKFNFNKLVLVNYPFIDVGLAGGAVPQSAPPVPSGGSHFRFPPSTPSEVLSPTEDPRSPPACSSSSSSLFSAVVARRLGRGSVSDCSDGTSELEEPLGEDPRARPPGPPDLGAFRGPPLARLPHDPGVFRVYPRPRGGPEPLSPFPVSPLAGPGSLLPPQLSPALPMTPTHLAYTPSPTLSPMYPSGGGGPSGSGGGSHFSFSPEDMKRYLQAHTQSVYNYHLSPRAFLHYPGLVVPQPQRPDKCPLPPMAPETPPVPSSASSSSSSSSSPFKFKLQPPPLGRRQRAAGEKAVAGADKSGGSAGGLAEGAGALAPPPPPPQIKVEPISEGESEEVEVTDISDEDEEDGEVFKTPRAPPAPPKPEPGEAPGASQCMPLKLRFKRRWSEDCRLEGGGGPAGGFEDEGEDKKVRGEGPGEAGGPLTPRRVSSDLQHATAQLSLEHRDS
# In short: as §1
# ETV3L = target: T7, ETV3L (Homo sapiens, UniProt Q6ZN32 1-361); conditions: protein: recombinant; tags: N-terminal GST; dsDNA, one strand shown
# T7 sequence: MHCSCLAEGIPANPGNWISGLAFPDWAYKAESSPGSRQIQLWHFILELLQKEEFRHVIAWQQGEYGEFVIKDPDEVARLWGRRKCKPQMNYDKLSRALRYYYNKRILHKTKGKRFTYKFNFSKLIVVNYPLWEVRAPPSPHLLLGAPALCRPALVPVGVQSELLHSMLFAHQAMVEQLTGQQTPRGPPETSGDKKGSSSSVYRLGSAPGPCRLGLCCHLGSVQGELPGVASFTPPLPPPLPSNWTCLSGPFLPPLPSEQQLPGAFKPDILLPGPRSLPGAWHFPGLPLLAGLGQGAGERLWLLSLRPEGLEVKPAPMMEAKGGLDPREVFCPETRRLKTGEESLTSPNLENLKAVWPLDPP
# In short: as §1
# ETS2 = target: T8, ETS2 (Homo sapiens, UniProt P15036 1-469); conditions: protein: recombinant; tags: N-terminal GST; dsDNA, one strand shown
# T8 sequence: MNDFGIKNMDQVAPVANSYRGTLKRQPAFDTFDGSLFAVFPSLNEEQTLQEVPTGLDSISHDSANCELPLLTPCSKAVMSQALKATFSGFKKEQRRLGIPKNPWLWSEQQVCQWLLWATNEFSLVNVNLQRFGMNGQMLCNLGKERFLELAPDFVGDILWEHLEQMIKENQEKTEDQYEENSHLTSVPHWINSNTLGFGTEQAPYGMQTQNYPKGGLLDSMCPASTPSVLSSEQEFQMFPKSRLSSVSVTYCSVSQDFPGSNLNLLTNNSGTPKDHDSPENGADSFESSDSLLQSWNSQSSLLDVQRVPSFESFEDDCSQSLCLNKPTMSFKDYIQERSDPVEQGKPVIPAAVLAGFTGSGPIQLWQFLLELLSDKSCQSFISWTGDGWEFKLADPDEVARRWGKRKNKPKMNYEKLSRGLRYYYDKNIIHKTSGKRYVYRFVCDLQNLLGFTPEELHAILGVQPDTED
# In short: as §1
# SPDEF = target: T9, SPDEF (Homo sapiens, UniProt O95238 1-335); conditions: protein: recombinant; tags: N-terminal GST; dsDNA, one strand shown
# T9 sequence: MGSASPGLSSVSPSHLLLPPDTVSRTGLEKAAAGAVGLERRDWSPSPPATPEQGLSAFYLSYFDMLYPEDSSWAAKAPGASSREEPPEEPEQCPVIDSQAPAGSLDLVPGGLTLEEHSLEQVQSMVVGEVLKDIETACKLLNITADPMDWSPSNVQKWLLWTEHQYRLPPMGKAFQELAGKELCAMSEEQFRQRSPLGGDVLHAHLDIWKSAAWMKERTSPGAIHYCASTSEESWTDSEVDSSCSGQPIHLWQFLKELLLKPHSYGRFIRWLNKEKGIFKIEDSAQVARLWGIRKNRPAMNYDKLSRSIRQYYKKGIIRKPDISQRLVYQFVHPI
# In short: as §1
# ETV7 = target: T10, ETV7 (Homo sapiens, UniProt Q9Y603 1-341); conditions: protein: recombinant; tags: N-terminal GST; dsDNA, one strand shown
# T10 sequence: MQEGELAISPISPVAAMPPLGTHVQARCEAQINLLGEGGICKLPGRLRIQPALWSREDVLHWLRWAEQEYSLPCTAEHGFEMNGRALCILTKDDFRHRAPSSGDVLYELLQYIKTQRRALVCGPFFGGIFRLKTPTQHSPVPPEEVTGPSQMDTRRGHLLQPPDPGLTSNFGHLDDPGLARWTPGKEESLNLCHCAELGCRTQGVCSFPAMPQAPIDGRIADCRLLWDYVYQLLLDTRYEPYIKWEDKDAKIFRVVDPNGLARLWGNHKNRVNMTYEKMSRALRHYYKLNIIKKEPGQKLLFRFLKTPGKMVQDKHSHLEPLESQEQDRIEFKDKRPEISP
# In short: as §1
# ELF5 = target: T11, ELF5 (Homo sapiens, UniProt Q9UKW6-2 1-255); conditions: protein: recombinant; tags: N-terminal GST; dsDNA, one strand shown
# T11 sequence: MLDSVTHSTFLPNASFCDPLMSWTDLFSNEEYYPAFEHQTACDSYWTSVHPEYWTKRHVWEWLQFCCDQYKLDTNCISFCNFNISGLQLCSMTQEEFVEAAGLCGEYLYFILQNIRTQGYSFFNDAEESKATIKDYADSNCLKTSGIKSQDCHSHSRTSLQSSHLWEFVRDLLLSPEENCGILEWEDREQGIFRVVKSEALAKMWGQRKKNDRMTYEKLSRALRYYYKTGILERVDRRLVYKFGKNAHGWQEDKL
# In short: as §1
# ETV3 = target: T12, ETV3 (Homo sapiens, UniProt P41162-2 1-143); conditions: protein: recombinant; tags: N-terminal GST; dsDNA, one strand shown
# T12 sequence: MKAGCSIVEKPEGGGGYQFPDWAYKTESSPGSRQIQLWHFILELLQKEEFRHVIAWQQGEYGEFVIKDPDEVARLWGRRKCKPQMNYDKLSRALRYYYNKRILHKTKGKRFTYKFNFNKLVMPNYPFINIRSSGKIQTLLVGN
# In short: as §1
# ETV6 = ETV6 (Homo sapiens, UniProt P41212 1-452); conditions: protein: recombinant; tags: N-terminal GST; dsDNA, one strand shown
# Sequence of ETV6 (P41212 whole entry): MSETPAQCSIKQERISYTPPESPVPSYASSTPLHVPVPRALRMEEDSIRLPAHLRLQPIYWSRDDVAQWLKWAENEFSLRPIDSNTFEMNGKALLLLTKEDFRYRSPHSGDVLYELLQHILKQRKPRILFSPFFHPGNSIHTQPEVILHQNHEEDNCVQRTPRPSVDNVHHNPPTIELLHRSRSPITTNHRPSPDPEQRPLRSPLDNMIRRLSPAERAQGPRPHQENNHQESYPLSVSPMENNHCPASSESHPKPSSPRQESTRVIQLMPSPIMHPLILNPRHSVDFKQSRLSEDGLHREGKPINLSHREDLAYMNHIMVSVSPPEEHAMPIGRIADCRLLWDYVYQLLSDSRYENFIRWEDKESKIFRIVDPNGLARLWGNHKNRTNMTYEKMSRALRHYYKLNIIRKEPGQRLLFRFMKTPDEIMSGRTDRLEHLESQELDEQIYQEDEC
# In short: as §1
sequence,measurement,setting,value
CTTTGA,binding signal,FEV,"1.14 fold enrichment (6-mer frequency, TF over GST control)"
same,binding signal,ETV5,"1.18 fold enrichment (6-mer frequency, TF over GST control)"
same,binding signal,HSF1,"1.21 fold enrichment (6-mer frequency, TF over GST control)"
same,binding signal,SPIC,"1.4 fold enrichment (6-mer frequency, TF over GST control)"
same,binding signal,ELF4,"1.24 fold enrichment (6-mer frequency, TF over GST control)"
same,binding signal,ELK4,"1.41 fold enrichment (6-mer frequency, TF over GST control)"
same,binding signal,ETV2,"1.27 fold enrichment (6-mer frequency, TF over GST control)"
same,binding signal,ELF3,"1.16 fold enrichment (6-mer frequency, TF over GST control)"
same,binding signal,CRX,"1.23 fold enrichment (6-mer frequency, TF over GST control)"
same,binding signal,ETV1,"1.21 fold enrichment (6-mer frequency, TF over GST control)"
same,binding signal,ERF,"1.18 fold enrichment (6-mer frequency, TF over GST control)"
same,binding signal,ETV3L,"1.11 fold enrichment (6-mer frequency, TF over GST control)"
same,binding signal,ETS2,"1.15 fold enrichment (6-mer frequency, TF over GST control)"
same,binding signal,SPDEF,"1.1 fold enrichment (6-mer frequency, TF over GST control)"
same,binding signal,ETV7,"1.34 fold enrichment (6-mer frequency, TF over GST control)"
same,binding signal,ELF5,"1.16 fold enrichment (6-mer frequency, TF over GST control)"
same,binding signal,ETV3,"1.35 fold enrichment (6-mer frequency, TF over GST control)"
same,binding signal,ETV6,"1.25 fold enrichment (6-mer frequency, TF over GST control)"
